Experimental data reported in PubChem BioAssay AID1220 (Sanford-Burnham Center for Chemical Genomics, 2008).
In all, about 190,000 compounds went through this assay and about 1,300 (0.68%) were called active. What follows is part of a selection rich in actives, with near analogues and random picks from the rest. Unmarked numbers belong to inactive results. Rule as the data show it: active = inhibition above about 50%; inactive = the rest.

Target: Mannose-6-phosphate isomerase (Homo sapiens) (UniProt P34949)
Sequence (P34949 whole entry, looked up): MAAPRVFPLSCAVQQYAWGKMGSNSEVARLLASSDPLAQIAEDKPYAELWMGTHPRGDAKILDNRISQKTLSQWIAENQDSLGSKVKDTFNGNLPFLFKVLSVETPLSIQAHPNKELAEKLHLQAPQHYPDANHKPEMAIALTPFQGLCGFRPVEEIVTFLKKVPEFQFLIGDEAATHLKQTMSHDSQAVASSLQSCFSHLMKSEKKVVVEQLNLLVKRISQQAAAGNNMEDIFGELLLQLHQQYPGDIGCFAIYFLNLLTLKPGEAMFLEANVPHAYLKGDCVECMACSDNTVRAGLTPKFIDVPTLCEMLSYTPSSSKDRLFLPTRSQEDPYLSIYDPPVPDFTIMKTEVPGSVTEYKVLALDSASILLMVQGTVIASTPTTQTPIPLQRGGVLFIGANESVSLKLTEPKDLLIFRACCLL
Assay: human PMI inhibitors, high substrate, primary screen, biochemical, fluorescence intensity, high mannose 6-phosphate (AID 1220)
Details: recombinant PMI enzyme, coupled fluorescence intensity; at 20 µM; hits give high values

| Compound | inhibition |
| --- | --- |
| N#Cc1ccsc1NC(=O)CN1CCN(c2ccccc2)CC1 | 7.6% |
| CCCCNC(=O)c1ccc(N2CCC3(CC2)OCCO3)c([N+](=O)[O-])c1 | 2.4% |
| COc1nccc(Nc2ccccc2)c1C#N | -7.6% |
| COCCN1C(=O)/C(=C/c2ccc(OCc3ccc(C(=O)O)cc3)c(OC)c2)SC1=Nc1ccccc1 | 5.1% |
| O=[N+]([O-])c1cc(Cc2ccccc2)cc(C=Nc2ccc(N3CCOCC3)cc2)c1O | 38.7% |
| O=C(CSc1c2c(nc3cc(Cl)ccc13)CCCC2)NCCN1CCOCC1 | 2.2% |
| Cc1nn2cnc3sc4c(c3c2nc1=O)CCCC4 | 1.4% |
| Cc1nc2ccc3[nH]snc3c2n1 | 2.6% |
| CCN1CCN(C2=CC3=CC(=C(C#N)C#N)CCC3CC2)CC1 (stereo not drawn) | 59.6% (active) |
| O=C(COC(=O)c1ccc2c(=O)n3c(nc2c1)CCC3)NC1CCS(=O)(=O)C1 (stereo not drawn) | -5.4% |
| CCC(=O)c1ccc(N2CCN(C(=O)c3ccc(Br)cc3)CC2)c(F)c1 | 9.1% |
| CCOC(=O)c1ccc(CN(Cc2ccc(C)cc2)S(=O)(=O)c2cccc([N+](=O)[O-])c2)cc1 | -10% |
| CC1CCN(C(C(=O)NC2CCCCC2)c2cc3c(cc2[N+](=O)[O-])OCO3)CC1 (stereo not drawn) | 61.1% (active) |
| CCOc1ccc(CN2CCN(S(=O)(=O)c3ccc(NC(C)=O)cc3)CC2)cc1OC | -3.6% |
| COC(=O)C1=C(C)OC(N)=C(C#N)C1c1cccnc1 (stereo not drawn) | 0.3% |
| Cc1c(NC(=S)NC(NC(=O)C(C)C)C(Cl)(Cl)Cl)c(=O)n(-c2ccccc2)n1C (stereo not drawn) | 1.4% |
| CCC(=O)NC(c1cccs1)c1cc([N+](=O)[O-])c2cccnc2c1O (stereo not drawn) | 43.9% |
| Cc1ccc(N(Cc2ccc([N+](=O)[O-])cc2)C(=O)c2ccco2)cc1C | 4.7% |
| O=c1c(Cl)c(N/N=C/c2ccc(Br)cc2)cnn1-c1ccccc1 | 4.9% |
| CSc1nc(O)c(C2OC(=O)c3ccccc32)c(=O)[nH]1 (stereo not drawn) | 8.9% |
| COc1cccc(=O)c2c(C)n(-c3cc(C)cc(C)c3)c(C)c12 | 29.9% |
| O=c1c(-c2nnc(SCc3ccc(Cl)cc3Cl)o2)cccn1Cc1ccccc1 | 7.2% |
| COc1ccccc1OCC(=O)Sc1ccc(C)cc1 | 13% |
| CC(=O)c1cc2c(cc1NC(=O)CN1CCN(c3ccc(F)cc3)CC1)OCO2 | 5.5% |
| C=CCOn1c(=O)c(-c2ccccc2)[n+]([O-])c2ccccc21 | 12% |

| Compound | inhibition |
| --- | --- |
| O=S(=O)(Nc1cccc2[nH]ncc12)c1cccs1 | 5.1% |
| COc1ccc(Nc2n[nH]c(N)c2C(N)=O)cc1 | 1.4% |
| Cc1cccc(N2CSC3=C(C#N)C(c4ccc(C)o4)CC(=O)N3C2)c1 (stereo not drawn) | -1.2% |
| O=c1cc(Nc2ccc3c(c2)OCO3)[nH]c(=O)n1-c1ccc(Br)cc1 | 1.9% |
| Cc1c(NC(=O)c2cc3ccccc3o2)c(=O)n(-c2ccccc2)n1C | -16.9% |
| Cc1ccc(C2NC(=O)c3c(sc(C)c3C)N2)c(O)c1 (stereo not drawn) | -21.9% |
| O=C(CSCc1ccccc1)N/N=C/c1ccc(OCC(=O)N2CCCCC2)cc1 | 2% |
| COc1ccc(CCNC(=O)CSc2nc3ccccc3o2)cc1 | 1.3% |
| COc1cc(C=C(c2nc3ccccc3s2)c2nc3ccccc3s2)ccc1O | 34.4% |
| Nc1ccccc1N1CCOCC1 | -0.3% |
| Nc1ccc(Br)cc1C(=O)O | 1.2% |
| O=C(NCc1ccccn1)C(=O)NCC(c1ccco1)N1CCOCC1 (stereo not drawn) | -8.8% |
| NC(=O)C1=C[C@@H](c2ccccc2)C[C@@H](OCc2ccc(CO)cc2)O1 | 66% (active) |
| COc1cc2c(cc1OC)CN(Cc1cc(OC)c(O)c(OC)c1)CC2 | 69.5% (active) |
| C=CCNc1nc(N2CCCCC2)c(C#N)c2c1CN(Cc1ccccc1)CC2 | 55.6% (active) |
| O=C(COC(=O)c1ccc(S(=O)(=O)NCc2ccco2)cc1)NCCC1=CCCCC1 | -19.9% |
| CCCN(Cc1cc2ccc(C)cc2[nH]c1=O)C(=O)c1ccccn1 | 11% |
| N#C/C(=C\c1ccc(N2CCOCC2)cc1)c1ccccc1 | 2.5% |
| O=C(O)C(=O)Cc1c[nH]c2ccccc12 | -4.1% |
| O=C(CCNS(=O)(=O)c1cccs1)NC1CCN(Cc2ccccc2)CC1 | 6.1% |
| CCN(CC)c1cccc(OCC(=O)N(C)CCC#N)c1 | 53.3% (active) |
| O=c1oc2c(CN3CCOCC3)c(O)ccc2c2ccccc12 | 0.8% |
| Cn1c(Cn2c(=O)sc3ccccc32)nnc1SCc1cccc(F)c1 | -7.7% |
| CC1CCN(c2cc(N(C)CCO)c([N+](=O)[O-])c3nonc23)CC1 | 50.7% (active) |
| Cc1[nH]c2ccccc2c1CCNC(=O)c1c(N)no[n+]1[O-] | 15.2% |

| Compound | inhibition |
| --- | --- |
| CCc1nn(CC(=O)Nc2ccc(Br)c(C)c2)c(=N)s1 | -9.2% |
| O=C(Nc1ccc(F)cc1)c1cccc(N2C(=O)C3C4CCC(C4)C3C2=O)c1 (stereo not drawn) | 9.3% |
| Fc1ccc2nc(C3CCCCN3Cc3nc(CC4CC4)no3)[nH]c2c1 (stereo not drawn) | 53.6% (active) |
| O=C1C(c2ccc(F)cc2)N(Cc2ccc3c(c2)OCO3)C(=O)CN1C1CCCC1 (stereo not drawn) | 7.2% |
| COc1ccc(CCNC(=O)C(=O)NCC2OCCN2S(=O)(=O)c2ccc(Br)cc2)cc1OC (stereo not drawn) | -12.7% |
| Cc1ccc(Oc2c(F)c(F)nc(N3CCCC3)c2F)cc1 | 32.2% |
| Fc1ccc(/C=N/N2CCOCC2)c(F)c1 | 8.8% |
| Cc1cc(C)n(/N=C\c2c(O)ccc3ccccc23)c(=O)c1C(N)=O | 22.5% |
| Cc1ccc(C)c(NC(=O)CSc2n[nH]c(-c3ccncc3)n2)c1 | 4.4% |
| Cc1ccc2n(n1)c(=O)c(Cc1ccccc1)c([O-])[n+]2-c1ccccc1 | 7.7% |
| COc1ccc(/C(C)=N/NC(=O)C2CC2)cc1 | -2.9% |
| Nc1nn2c(-c3ccccc3)cc(=O)[nH]c2c1N=Nc1ccc(O)cc1 | 55.4% (active) |
| CCCn1c(SCc2ccccn2)nc2c1c(=O)n(C)c(=O)n2C | 4.6% |
| CCC(=O)NC(c1ccc([N+](=O)[O-])cc1)c1c(O)ccc2ccccc12 (stereo not drawn) | 14.3% |
| O=C(COC(=O)c1ccncc1)Nc1cc(Cl)ccc1Cl | 93.2% (active) |
| CCN(CC)c1ccc(/C=N/NC(=O)OC)c(O)c1 | 27.7% |
| C/C(=C\C=C(C#N)C#N)c1cc(C#N)c(N)o1 | 70.9% (active) |
| CCN1CCC(NC(=O)Nc2ccc(F)cc2F)CC1 | -11.5% |
| N/C(=N\OS(=O)(=O)c1ccccc1)c1ccncc1 | -14.4% |
| CC1=CC(C)(C)Nc2cc(C)c(C)cc21 | 56.3% (active) |
| CCCCc1ccc(-n2nnnc2SCC(=O)Nc2cc(OC)c([N+](=O)[O-])cc2C)cc1 | 10.1% |
| Nc1nc(F)cc(NCc2ccccc2)n1 | 10.5% |
| Cc1ccc2nc(-c3ccccc3)c(CN3CCOCC3)n2c1 | -1% |
| Nc1cc2c(cc1O)CCCC2 | 54.3% (active) |
| O=C(CC1(O)C(=O)N(Cc2cccc3ccccc23)c2ccccc21)c1cccnc1 (stereo not drawn) | 2.3% |

| Compound | inhibition |
| --- | --- |
| COC(=O)C1=C(C(=O)OC)SC(=C2C(=S)C(C)(C)N(C(=O)CC(C)C)c3ccccc32)S1 | 33% |
| COc1cccc(OC)c1C(=O)Nc1ccc(NC(=O)c2ccco2)cc1 | 3.3% |
| CN(C)c1cccc2c(C=C(C#N)C#N)ccc(N(C)C)c12 | 63.9% (active) |
| O=C(Nc1ccc([N+](=O)[O-])cc1)Nc1ccc(N2CCOCC2)c2nonc12 | 57.9% (active) |
| C=CCN1C(=O)c2cccc3c(Br)ccc(c23)C1=O | 4.2% |
| Oc1ccc2ccccc2c1C=Nc1cc(C(F)(F)F)ccc1N1CCCC1 | 52.1% (active) |
| NC(=O)C1=C[C@H](c2ccccc2)C[C@H](OCc2ccc(CO)cc2)O1 | 59.2% (active) |
| CCOc1ncccc1C(=O)OCC(=O)c1cc(C)n(Cc2ccco2)c1C | 12.1% |
| CC(C)(C)NC(=S)NCc1ccc2c(c1)OCO2 | -10.4% |
| CCCCCC(=O)Nc1cc2[nH]c(=O)cc(COC)c2cc1C | -2.7% |
| COc1ccc2c(c1)C(=O)/C(=C/C=C/c1ccccc1)CC2 | 33.4% |
| O=C(N/N=C\c1ccc([N+](=O)[O-])o1)C1COc2ccccc2O1 (stereo not drawn) | 21.3% |
| CC1(C)Oc2ccc(C(=O)N3CCCCC3)cc2N(CC(=O)NCc2ccccc2)C1=O | 107% (active) |
| NC(=S)Nc1ccc2c(c1)OCO2 | 1.7% |
| c1ccc2c(c1)NC1(CCCCC1)n1c-2nc2ccccc21 | 8.3% |
| c1cc(Nc2cccc3nccnc23)c2nccnc2c1 | 54.4% (active) |
| CC(SC1CCCC1)C(=O)Nc1ccnn1C(C)C (stereo not drawn) | -2.4% |
| Cc1cnc(C(=O)OCC(=O)N2CCN(C(=O)c3ccco3)CC2)cn1 | 6.1% |
| CCn1c(SCC(=O)c2ccc(C)cc2)nnc1-c1ccoc1C | -13.6% |
| COc1ccc2[nH]c(=O)c(CNc3cccc(C)c3)cc2c1 | 55.1% (active) |
| CCCOc1ccc(N2C(=O)CC(N3CCC(O)(c4cccc(C(F)(F)F)c4)CC3)C2=O)cc1 (stereo not drawn) | 7.5% |
| CCOC(=O)c1c(C)oc2c(CC(=O)c3ccccc3)c(Cl)c(O)c(O)c12 | 8.9% |
| CC(=O)N1C(c2ccccc2)CC(=O)OC1c1ccc2c(c1)OCO2 (stereo not drawn) | 9.9% |
